# B1: unnamed (peptide)
# chain: RVRKTHVPASKRPSG
# Biological target: AgAbp1
# Test: SPOT peptide array binding signal intensity (averaged, normalized) (arbitrary units (background-subtracted, floor 0; scale differs between SH3 domains)); higher = stronger binding of the SH3 domain to the peptide
# Summary of the method: (§1)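 The binding signal is the normalized, background-subtracted spot intensity averaged over replicates; its arbitrary units differ between domains. It was obtained by incubating 10 μg/ml GST-fused SH3 domains from four yeast species overnight at 4°C in TBS-based blocking buffer on cellulose membranes with synthetic 15-mer peptides, cysteines replaced by serines, then detecting with anti-GST antibody, HRP anti-mouse secondary and luminol.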
row,Binder,SPOT peptide array binding signal intensity
1,B1,81.5

# Biological target: AgBbc1
# Test: as above
# Summary of the method: as §1
row,Binder,SPOT peptide array binding signal intensity
1,B1,105

# Biological target: AgBem1-D1
# Test: as above
# Summary of the method: as §1
row,Binder,SPOT peptide array binding signal intensity
1,B1,48.5

# Biological target: AgBzz1-D1
# Test: as above
# Summary of the method: as §1
row,Binder,SPOT peptide array binding signal intensity
1,B1,2

# Biological target: AgBzz1-D2
# Test: as above
# Summary of the method: as §1
row,Binder,SPOT peptide array binding signal intensity
1,B1,≤ 0

# Biological target: AgCyk3
# Test: as above
# Summary of the method: as §1
row,Binder,SPOT peptide array binding signal intensity
1,B1,1

# Biological target: AgFus1
# Test: as above
# Summary of the method: as §1
row,Binder,SPOT peptide array binding signal intensity
1,B1,118

# Biological target: AgHof1
# Test: as above
# Summary of the method: as §1
row,Binder,SPOT peptide array binding signal intensity
1,B1,7

# Biological target: AgHse1
# Test: as above
# Summary of the method: as §1
row,Binder,SPOT peptide array binding signal intensity
1,B1,210

# Biological target: AgLsb1
# Test: as above
# Summary of the method: as §1
row,Binder,SPOT peptide array binding signal intensity
1,B1,0.75

# Biological target: AgLsb4
# Test: as above
# Summary of the method: as §1
row,Binder,SPOT peptide array binding signal intensity
1,B1,18

# Biological target: AgMyo5
# Test: as above
# Summary of the method: as §1
row,Binder,SPOT peptide array binding signal intensity
1,B1,≤ 0

# Biological target: AgNbp2
# Test: as above
# Summary of the method: as §1
row,Binder,SPOT peptide array binding signal intensity
1,B1,91

# Biological target: AgRvs167
# Test: as above
# Summary of the method: as §1
row,Binder,SPOT peptide array binding signal intensity
1,B1,1

# Biological target: AgSho1
# Test: as above
# Summary of the method: as §1
row,Binder,SPOT peptide array binding signal intensity
1,B1,5

# Biological target: AgSla1-D1-D2
# Test: as above
# Summary of the method: as §1
row,Binder,SPOT peptide array binding signal intensity
1,B1,18

# Biological target: AgSla1-D3
# Test: as above
# Summary of the method: as §1
row,Binder,SPOT peptide array binding signal intensity
1,B1,1.5

# Biological target: CaAbp1-D1
# Test: as above
# Summary of the method: as §1
row,Binder,SPOT peptide array binding signal intensity
1,B1,919

# Biological target: CaAbp1-D2
# Test: as above
# Summary of the method: as §1
row,Binder,SPOT peptide array binding signal intensity
1,B1,520

# Biological target: CaBbc1
# Test: as above
# Summary of the method: as §1
row,Binder,SPOT peptide array binding signal intensity
1,B1,188

# Biological target: CaBem1-D1
# Test: as above
# Summary of the method: as §1
row,Binder,SPOT peptide array binding signal intensity
1,B1,18

# Biological target: CaBzz1-D1
# Test: as above
# Summary of the method: as §1
row,Binder,SPOT peptide array binding signal intensity
1,B1,30

# Biological target: CaBzz1-D2
# Test: as above
# Summary of the method: as §1
row,Binder,SPOT peptide array binding signal intensity
1,B1,48.8

# Biological target: CaCyk3
# Test: as above
# Summary of the method: as §1
row,Binder,SPOT peptide array binding signal intensity
1,B1,7.5

# Biological target: CaFus1
# Test: as above
# Summary of the method: as §1
row,Binder,SPOT peptide array binding signal intensity
1,B1,200

# Biological target: CaHof1
# Test: as above
# Summary of the method: as §1
row,Binder,SPOT peptide array binding signal intensity
1,B1,0.5

# Biological target: CaHse1
# Test: as above
# Summary of the method: as §1
row,Binder,SPOT peptide array binding signal intensity
1,B1,9.75

# Biological target: CaLsb1
# Test: as above
# Summary of the method: as §1
row,Binder,SPOT peptide array binding signal intensity
1,B1,0.5

# Biological target: CaLsb4
# Test: as above
# Summary of the method: as §1
row,Binder,SPOT peptide array binding signal intensity
1,B1,33

# Biological target: CaMyo5
# Test: as above
# Summary of the method: as §1
row,Binder,SPOT peptide array binding signal intensity
1,B1,≤ 0

# Biological target: CaNbp2
# Test: as above
# Summary of the method: as §1
row,Binder,SPOT peptide array binding signal intensity
1,B1,216

# Biological target: CaRvs167
# Test: as above
# Summary of the method: as §1
row,Binder,SPOT peptide array binding signal intensity
1,B1,1

# Biological target: CaRvs167-3
# Test: as above
# Summary of the method: as §1
row,Binder,SPOT peptide array binding signal intensity
1,B1,7.25

# Biological target: CaSho1
# Test: as above
# Summary of the method: as §1
row,Binder,SPOT peptide array binding signal intensity
1,B1,89

# Biological target: CaSla1-D1-D2
# Test: as above
# Summary of the method: as §1
row,Binder,SPOT peptide array binding signal intensity
1,B1,112

# Biological target: CaSla1-D3
# Test: as above
# Summary of the method: as §1
row,Binder,SPOT peptide array binding signal intensity
1,B1,≤ 0

# Biological target: ScAbp1
# Test: as above
# Summary of the method: as §1
row,Binder,SPOT peptide array binding signal intensity
1,B1,15.5

# Source: the supplement of paper PMC4466140
